Source: PubChem BioAssay (several laboratories)
An excerpt weighted towards active compounds, which were near 4.1% of everything screened.
CHT PAM = human CHT allosteric activation; CHT-expressing cells, membrane potential dye, choline EC20; stronger effect = higher value; LV-AA mutant CHT in HEK293 cells; B-score at 10 µM; actives 0.49% (n = 310,000); AID 488977;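 active = initial fluorescence not abnormally high and integrated response B-score, plate-corrected, over 3 SD above library mean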
CHT inh = inhibitors of human choline transporter CHT; Q9GZV3; CHT-expressing cells, membrane potential dye, choline response; stronger effect = lower value; B-score at 10 µM; actives 0.86% (n = 310,000);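 active = B-score over 3 SD under the library average, and starting fluorescence ratio not unusually high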;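 note: choline stimulus applied at its EC90 after an EC20 pre-addition; B-score computed on integrated fluorescence ratio after choline addition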
MEKK3 PB1 HTS = MEKK3-MEK5 PB1 interaction, increase or decrease; Q99759; bead-based flow cytometry, Alexa488-MEK5 binding to MEKK3; actives lie on both sides; 0 = blocked by unlabeled MEK5, 100 = vehicle; binding response (% of control), % at 10 µM; actives 1.4% (n = 290,000);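 active = binding response more than 3 SD above or below the average of its plate-row segment, actives on both sides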;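 note: Alexa488 bead fluorescence after subtracting the streptavidin-only scavenger bead signal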
Target sequence (Q99759 whole entry, looked up): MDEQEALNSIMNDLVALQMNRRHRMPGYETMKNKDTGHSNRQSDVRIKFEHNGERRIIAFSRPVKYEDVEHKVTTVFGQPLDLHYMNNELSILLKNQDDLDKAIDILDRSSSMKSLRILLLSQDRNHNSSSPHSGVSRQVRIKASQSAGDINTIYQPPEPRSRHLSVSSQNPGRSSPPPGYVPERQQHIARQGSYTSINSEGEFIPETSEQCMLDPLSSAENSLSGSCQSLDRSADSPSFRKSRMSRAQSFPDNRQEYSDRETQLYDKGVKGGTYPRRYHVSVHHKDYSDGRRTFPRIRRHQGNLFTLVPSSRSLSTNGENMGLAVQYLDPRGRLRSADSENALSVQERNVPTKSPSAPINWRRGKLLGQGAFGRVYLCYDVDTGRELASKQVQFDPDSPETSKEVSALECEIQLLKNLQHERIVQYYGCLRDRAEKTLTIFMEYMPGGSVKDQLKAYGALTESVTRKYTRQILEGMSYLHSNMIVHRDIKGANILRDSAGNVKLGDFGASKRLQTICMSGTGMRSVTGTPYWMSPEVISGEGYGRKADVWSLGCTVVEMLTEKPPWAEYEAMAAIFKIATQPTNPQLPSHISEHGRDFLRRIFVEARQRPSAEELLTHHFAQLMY
MEKK2mut PB1 HTS = signal of MEK5 binding to mutant human MEKK2 PB1 domain. bead flow cytometry, Alexa488-MEK5 binding to MEKK2 mutant. percent response, % at 10 µM. actives 0.35% (n = 290,000). AID 1530; in the data active = percent response above about 24%, passing the limit was not always enough
Mot1-301 SUMO = inhibitors of SUMOylation pathway: yeast Mot1-301 growth rescue; growth rescue, % at 18.8 µM; AID 2716; S. cerevisiae Mot1-301 growth rescue, ATP luminescence, 38.5C; percent above DMSO median, 100 means doubled; actives 1% (n = 320,000);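 active = every valid replicate shows activation above 250% relative to neutral control wells; inactive = the rest, any valid replicate at or below 250%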
MEKK2wt PB1 HTS = raises or lowers MEK5 binding to wildtype human MEKK2 PB1 domain; bead flow cytometry, Alexa488-MEK5 binding to MEKK2 WT; actives lie on both sides; actives 1.1% (n = 290,000); binding response (% of control), % at 10 µM; Q9Y2U5; in the data active = binding response below about 67% or above about 130%
CHT block conf = confirmation of human choline transporter CHT inhibitors; shares compounds with CHT inh; CHT-expressing cells, choline membrane potential dye; LV-to-AA substituted CHT, HEK293 cells; CHT activity remaining % of control (stronger effect = lower value), % at 10 µM; actives 70% (n = 2,400);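 active = choline transporter activity left, mean of duplicates at 10 µM, below buffer-only control mean minus 3 SD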;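 note: depolarization triggered by choline at its EC90 following an EC20 pre-addition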
HEK293 CHT ctr = CHT inhibitor counter-screen hit in parental HEK293 cells. actives 4% (n = 2,400). shares compounds with CHT inh. membrane potential dye, choline response; active = decrease or increase beyond buffer ±3SD. membrane potential ratio readout (active if shifted either direction beyond buffer ±3SD; no single direction) at 10 µM. AID 493222;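 note: parental cells lack the transporter so any hit is non-specific; ratio is peak minus trough fluorescence over baseline after EC90 choline challenge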
Hits are given with their value; n = inactive; x = no result given.

SMILES	CHT PAM	CHT inh	MEKK3 PB1 HTS	MEKK2mut PB1 HTS	Mot1-301 SUMO	MEKK2wt PB1 HTS	CHT block conf	HEK293 CHT ctr
COc1ccc(-c2nnc(C)c3nocc23)cc1	n	n	n	n	n	n	x	x
O=S(=O)(Nc1nc2ccccc2s1)c1ccc(Cl)s1	n	-5.2	n	n	n	n	56%	n
COc1cc2c(cc1OC)-c1cc(N3CCCc4ccccc43)nc(=O)n1CC2	n	-6.3	n	n	n	n	70%	n
O=C(Nc1ccc(F)cc1)N1CCN(CCc2ccccc2)CC1	n	-5.4	n	n	n	n	69%	n
Cc1nn2c(NCCOCCO)c3c(nc2c1-c1ccccc1)CCCC3	n	-5.2	n	n	n	n	31%	n
O=C(COC(=O)c1ccccn1)c1ccc([N+](=O)[O-])cc1	n	n	n	n	n	n	x	x
Cc1cccc(C(=O)NNC(=S)NC(=O)c2cccs2)c1	n	-7.5	n	n	n	n	29%	n
N#Cc1cc2c(nc1SCc1cccnc1)CCCC2	n	n	n	n	n	n	x	x
Cc1occc1C(=O)NNC(=S)NC(=O)COc1ccc(Cl)cc1Cl	n	-9.4	n	n	n	n	58%	n
Cn1c(SCC(=O)NCc2ccccc2)ncc(C(=O)Nc2ccccc2)c1=O	n	n	x	x	n	x	x	x
O=c1[nH]c(NNC(=S)NC2CCCCC2)nc2c1C1(CCCC1)Cc1ccccc1-2	n	n	n	n	n	n	x	x
Cc1cc(=O)oc2cc(OCc3ccc(C(=O)OCC(=O)Nc4ccccc4OC(F)F)cc3)ccc12	n	n	n	n	n	n	x	x
CCOC(=O)C1(Cc2cccc(Cl)c2)CCCN(C(=O)CCSC)C1 (configuration not stated)	n	n	n	n	n	n	x	x
CCN(CC)C(=O)CSc1nnc2nnc3cc(OC)ccc3n12	n	n	n	n	n	n	x	x
CC(C)n1c(O)c(N=NC(=O)CNC(=O)Cc2ccc(Cl)cc2)c2ccccc21	n	-8	n	n	n	n	36%	n
OCCN(CCCn1c(C(F)(F)F)nc2ccccc21)c1nc(CN2CCCCC2)cs1	n	n	n	n	n	n	x	x
COc1ccc([N+](=O)[O-])cc1NC(=O)CSc1nc(C)cc(C)n1	n	n	n	n	n	n	x	x
COC(=O)c1c(C)c(OC(=O)c2c(C)cc(O)c(C=O)c2O)cc(C)c1O	n	n	n	n	n	n	x	x
CCOCCCN(C)C1CCN(C(=O)c2oc3ccccc3c2NC(=O)c2cccc([N+](=O)[O-])c2)CC1	n	-6.3	n	n	n	n	38%	4.3
COc1ccc(C2SCC(=O)N2c2ccc(OC)cc2)cc1 (configuration not stated)	n	n	n	n	n	n	x	x
CCCCn1c(SCC(=O)Nc2cccc(OC)c2)nc2ccc(N3CCOCC3)cc2c1=O	n	-6	n	n	n	n	62%	n
CCN(C(=O)CSc1nnc(SC)s1)c1c(N)n(Cc2ccccc2)c(=O)[nH]c1=O	x	x	x	x	n	x	x	x
Cc1cc(-c2ccccc2)nc(-c2ccccc2)c1C	n	n	n	n	n	n	x	x
COc1ccc(C(=O)NNC2=NCCCCC2)cc1	n	n	n	n	n	n	x	x
COc1cc2c(cc1OC)-c1cc(NC3CCCCCC3)nc(=O)n1CC2	n	-5.1	n	n	n	n	23%	n
SMILES	CHT PAM	CHT inh	MEKK3 PB1 HTS	MEKK2mut PB1 HTS	Mot1-301 SUMO	MEKK2wt PB1 HTS	CHT block conf	HEK293 CHT ctr
COc1ccc(NC(=O)CCN2C(=O)c3cccc([N+](=O)[O-])c3C2=O)cc1	n	-11	n	n	n	n	n	n
COc1ccc(CCN2C(=O)CC(NNC(=O)c3cccc(O)c3)C2=O)cc1 (configuration not stated)	n	n	n	n	n	n	x	x
CCOc1ccccc1N1CC(C(=O)N2CCOCC2)CC1=O (configuration not stated)	n	n	n	n	n	n	x	x
CN(C)CCCn1c(=O)n(CCc2ccccc2)c(=O)c2c3c(sc21)CCCCC3	n	-7.78	n	n	n	n	31.1%	n
CSC(SC)=C(C#N)C(=O)c1ccccc1	n	-5	n	n	n	n	37%	n
Cc1nc(C)c(-c2ccc(SCC(=O)Nc3cccc(Cl)c3C)nn2)s1	n	n	n	n	n	n	x	x
COc1ccc(C(=O)NCc2cnn(C)c2C)cc1OC1CCN(C(C)C)CC1	n	-11.4	n	n	n	n	11.9%	n
Cc1ccc(-c2csc(N3CCC[C@@H]3C(=O)NCCn3c(-c4ccncc4)nc4ccccc43)n2)cc1	n	n	n	n	n	n	x	x
COCCCNC(=O)c1ccc(OC)c(OC2CCN(C(C)C)CC2)c1	n	-6.04	n	n	n	n	36.4%	n
CCN(CC)C(=O)Cn1c(=O)n(CCCCCC(=O)Nc2ccccc2)c(=O)c2sccc21	n	n	n	n	n	n	x	x
Fc1ccc(-c2nnc(SCc3ncc(-c4ccccc4)o3)n2CC2CCCO2)cc1 (configuration not stated)	n	-5.9	n	n	n	n	n	n
Cc1nn(-c2ccccc2)c(C)c1C(=O)OCC(=O)NC(=O)NC1CCCC1	n	-10.6	n	n	x	n	60.3%	n
Cn1nc(-c2ccccc2)c2nc3ccccc3nc21	n	-6.3	n	n	n	n	n	-9.9
Cc1ccc(Nc2c3c(nc4ncnn24)CC(C)CC3)cc1 (configuration not stated)	n	-5.8	n	n	n	n	n	n
CCOC(=O)C(=O)NCC(c1cccs1)S(=O)(=O)c1ccc(F)cc1 (configuration not stated)	n	n	x	x	n	x	x	x
COc1ccc(C(=O)O/N=C(\N)Cc2ccc([N+](=O)[O-])cc2)c(OC)c1	n	n	n	n	n	n	x	x
CCN(Cc1ccccc1)S(=O)(=O)c1cc(C(=O)NC2CCCCCC2)ccc1OC	n	-5.1	n	n	n	n	50%	n
CCN1CCCC1CNC(=O)c1cc([N+](=O)[O-])c(N(C)C)cc1OC (configuration not stated)	n	n	n	n	n	n	x	x
Cc1[nH]n(-c2ccc(Cl)cc2)c(=O)c1C(=O)c1ccccc1	n	-11	n	n	n	n	n	n
O=C(O)c1ccc(CSc2nc3ccccc3o2)cc1	n	n	n	n	n	n	x	x
